Source: PubChem
HP1b chromo inh = HP1-beta chromodomain-methylated histone interaction inhibition; P83916; AlphaScreen HP1-beta / biotin-H3K9me3 peptide binding; Potency, µM (top dose mostly 114 µM), for the others: at the highest dose activity change, negative = inhibition, hits mostly inhibitors; 390,000 tested, 0.56% active; AID 540317; also: potency is read from the fitted curve at half-maximal effect; nearly all actives have a fitted effect of over 70% in size
Target sequence (P83916 whole entry, looked up): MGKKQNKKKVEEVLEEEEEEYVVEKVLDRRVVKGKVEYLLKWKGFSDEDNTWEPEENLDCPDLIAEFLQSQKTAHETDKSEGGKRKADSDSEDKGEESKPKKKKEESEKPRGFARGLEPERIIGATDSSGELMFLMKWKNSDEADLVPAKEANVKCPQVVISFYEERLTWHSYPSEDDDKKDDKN
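Compound inhibition of the preformed complex between 50 nM HP1-beta and 50 nM biotinylated H3K9me3 peptide was read by AlphaScreen. Buffer was PBS pH 7.4 with 0.01% Tween-20. Incubations ran 30 min at room temperature, with 10 ug/mL donor/acceptor beads.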
JMJD2A Tudor = blocks the human JMJD2A Tudor domain; AlphaScreen JMJD2A-Tudor / H3K4me3 peptide binding; Potency, µM (series often up to 114 µM), inactives show at the highest dose activity change, negative = inhibition, actives largely listed as inhibitors; 390,000 tested, 4.4% active; also: potency is read from the fitted curve at half-maximal effect; % is scaled to controls: 0 for no effect and ±100 for the full control effect; nearly all actives have a fitted effect of over 50% in size
BAZ2B block = BAZ2B (human) inhibition. Q9UIF8. AlphaScreen BAZ2B-H3K14Ac peptide displacement. Potency, µM (series often up to 114 µM), for inactives: top-dose activity change, negative = inhibition, most hits filed as inhibitors. 360,000 tested, 4.4% active; also: potency is read from the fitted curve at half-maximal effect; % is scaled to controls: 0 for no effect and ±100 for the full control effect; nearly all actives have a fitted effect of over 60% in size
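AlphaScreen displacement: compounds (up to 110uM) incubated 30 min at room temperature with a preformed 50 nM BAZ2B/50 nM biotinylated H3K14Ac peptide complex in PBS pH 7.4 with Tween-20. Donor and acceptor beads at 10 ug/mL final added, 20 min light-protected before reading.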
KAT2A inh = GCN5L2 (KAT2A) acetyltransferase inhibition. Q92830. GCN5L2 HAT assay, ThioGlo1 CoA-SH fluorescence. 390,000 tested, 0.21% active. Potency, µM (series often up to 58.9 µM), for the others: top-dose activity change, negative = inhibition, hits mostly inhibitors; also: potency is read from the fitted curve at half-maximal effect; % is scaled to controls: 0 for no effect and ±100 for the full control effect
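qHTS, 1536-well. 20nM enzyme, pH 7.5 HEPES/EDTA/Tween-20 buffer; 15 min compound preinc., RT. Start: 75uM H3(1-25), 70uM AcCoA, 50uM ThioGlo1. Read Ex340/Em540 at t=0 (autofluorescence flag) and t=20 min.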
PLK1 PBD inh = PLK1 (human) polo-box domain binding inhibition; P53350; Plk1 PBD binding of FITC phosphopeptide, fluorescence polarization; Potency, µM, for inactives: max response, negative = inhibition, usual class: inhibitors; 360,000 tested, 2.8% active; also: potency is read from the fitted curve at half-maximal effect; series mostly up to about 57 µM; % is scaled to controls: 0 for no effect and ±100 for the full control effect; nearly all actives have a fitted effect of over 65% in size
Target sequence (P53350 whole entry, looked up, the tested form may be a part): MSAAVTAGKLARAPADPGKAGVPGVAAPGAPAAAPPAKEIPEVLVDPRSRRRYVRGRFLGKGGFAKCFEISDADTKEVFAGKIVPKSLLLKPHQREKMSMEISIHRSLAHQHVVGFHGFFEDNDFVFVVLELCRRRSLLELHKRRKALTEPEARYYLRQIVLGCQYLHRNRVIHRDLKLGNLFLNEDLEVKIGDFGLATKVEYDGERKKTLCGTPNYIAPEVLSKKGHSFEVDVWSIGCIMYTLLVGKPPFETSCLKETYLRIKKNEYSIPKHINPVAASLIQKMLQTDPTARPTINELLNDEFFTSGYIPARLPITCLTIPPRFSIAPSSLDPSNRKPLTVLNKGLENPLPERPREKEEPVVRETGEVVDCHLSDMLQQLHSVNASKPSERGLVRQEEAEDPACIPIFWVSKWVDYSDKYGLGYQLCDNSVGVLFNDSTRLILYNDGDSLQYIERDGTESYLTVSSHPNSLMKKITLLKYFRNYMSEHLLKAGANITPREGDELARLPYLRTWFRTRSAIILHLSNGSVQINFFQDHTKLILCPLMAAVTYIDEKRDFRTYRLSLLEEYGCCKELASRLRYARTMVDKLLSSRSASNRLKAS
PI5P4K alpha inh = blocks human PI5P4K alpha kinase activity | P48426 | PI5P4Kalpha enzyme, ADP-Glo luminescence, 60 min; hits give low values | max response, % | 330,000 tested, 1.2% active | AID 652105; active = max response of -50% or lower; inconclusive = between -30% and -50%; inactive = -30% or higher; also: value at the top dose of about 77 µM; % is scaled to controls: 0 for no effect and ±100 for the full control effect
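PI5P4Kalpha ADP-Glo assay; 5 microM ATP final; 60 min RT reaction; HEPES pH 7.4/EGTA/CHAPS, 5% DMSO; controls lacking substrate or enzyme; luminescent end-point.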
* hit, by the source's call; ? = inconclusive; nt = not tested or not shown; [ ] = dose if it differs, or a comment. The list is not random: actives were taken first. Their share in the collection is about 7%. Unless noted, calls follow the shape of the dose curve; as a rule, active = well fitted curve in the direction sought with a large enough effect; inconclusive = small, poorly fitted or top-dose-only effect, or another doubt; inactive = no such curve, though single readings can be large; an effect the other way counts as inactive or inconclusive.

SMILES	HP1b chromo inh	JMJD2A Tudor	BAZ2B block	KAT2A inh	PLK1 PBD inh	PI5P4K alpha inh
COc1cc(C(=O)N2CCC(N3CCCCCC3)CC2)cc(OC)c1OC	?	7.08µM*	nt	nt	-1.8%	2.9
CC1CC(C)C[N+](=C2C=C(N3CCCC3)CC(C)(C)C2)C1 (centres undefined)	?	17.8µM*	-17.3%	-10.3%	-26.4%	?
Cc1nn(-c2ccccc2)c(N)c1N=Nc1ccc(Cl)cc1	?	44.7µM*	39.8µM*	-9.3%	-1.9%	32.4
CCCCNC(=O)c1nc(C2CCN(S(=O)(=O)c3c(OC)cccc3OC)CC2)oc1-c1ccccc1	nt	nt	nt	nt	2.2%	13.6
O=C(N[C@@H](Cc1ccccc1)C(=O)OCc1ccccc1)c1nc[nH]c1C(=O)N1CCNCC1	3.1%	50.1µM*	nt	3.9%	1.7%	-0.3
CC1CCN(S(=O)(=O)c2nnc(NC(=O)c3ccccc3Br)s2)CC1	47.1%	-10.9%	13.2%	-2.1%	-22.6%	10.4
COc1ccc(CNC(=O)c2ccc(C(C)(C)C)cc2)cc1	17.3%	-9.3%	0.5%	-0.1%	-7.4%	10.4
C/C(=N\Nc1cccc(Cl)c1)C1(C)N(O)C(C)(C)C(c2ccco2)=[N+]1[O-] (centres undefined)	27.9%	-26.5%	-34.0%	-1.0%	-0.3%	6.4
Cc1cccc(Cl)c1OCCCn1ccnc1	28.2µM*	7.94µM*	28.2µM*	1.0%	-5.8%	-3.2
Cc1nnc(NC(=O)c2ccco2)s1	21.4%	-13.2%	10.1%	-6.8%	-11.0%	-8.3
Cc1cc([N+](=O)[O-])cc(/C=N/n2c(C)nc3ccccc3c2=O)c1O	32.6%	?	79.4µM*	-4.8%	-5.5%	-17.8
COc1ccc(Cl)cc1C(=O)C1CCCN(Cc2cnc(N3CCOCC3)s2)C1 (centres undefined)	?	14.1µM*	-31.2%	-1.6%	13.4µM*	-14.3
CN=C1N(C)C[C@@H]2[C@@H]3C(=O)N(Cc4ccccc4)C(=O)[C@@H]3[C@](Cc3ccccc3)(C(=O)OC)N12	33.6%	-20.1%	nt	-3.1%	-6.5%	5.2
O=C(N=Nc1c(O)[nH]c2ccc(F)cc12)C1COc2ccccc2O1 (centres undefined)	-9.5%	?	-18.9%	-2.4%	26.7µM*	-14.8
COC(=O)/C=C/c1cc(O)ccc1O	nt	nt	nt	-9.1%	nt	nt
COc1ccc(C2c3[nH]c4ccccc4c3CCN2C(=O)c2ccc(=O)n(C)n2)c(F)c1 (centres undefined)	16.5%	?	?	1.1%	1.6%	1.3
COc1ccc(C(=O)c2ccc(OC)c(OC)c2)cc1OC	22.4%	-3.0%	-30.2%	-17.6%	-0.4%	nt
Cc1cccc(-n2c(=S)[nH]c3c(oc4ccccc43)c2=O)c1	26.4%	-0.7%	-6.4%	-8.8%	-15.1%	-0.2
Cn1cnc([N+](=O)[O-])c1Sc1nc2ccccc2[nH]1	14.5%	-9.4%	24.5%	-1.1%	-12.4%	-15.0
CC1=C(C(=O)Nc2ccc(C)cc2C)C(C(C)C)n2nc(SCc3ccccc3Cl)nc2N1 (centres undefined)	0.2%	-12.6%	2.7%	3.7%	nt	nt
Oc1c(C=NCc2ccc(F)cc2)[nH]c2ccc(Br)c(Cl)c12	nt	nt	?	1.2%	nt	nt
Cc1cc(C)n(CC(=O)NC2C(=O)N3C(C(=O)O)=C(CSc4nnc(C)s4)CSC23)n1 (centres undefined)	7.0%	25.1µM*	70.8µM*	-3.0%	-18.8%	-2.5
Cc1c(F)cccc1NS(=O)(=O)c1cccs1	39.7%	-10.6%	6.2%	-1.6%	nt	nt
O=C(O)C1C2C=CC(C2)C1C(=O)N1CCc2ccccc21 (centres undefined)	20.2%	-15.8%	4.6%	-2.8%	-6.6%	1.2
c1ccc2sc(N3CCOCC3)nc2c1	57.7%	-7.0%	5.2%[57.1 µM]	-10.8%	-9.5%	nt
SMILES	HP1b chromo inh	JMJD2A Tudor	BAZ2B block	KAT2A inh	PLK1 PBD inh	PI5P4K alpha inh
Cc1cc(C)c(S(=O)(=O)c2ccccc2F)c(=O)[nH]1	31.8%	-11.6%	-1.4%	0.3%	4.0%	1.8
O=S(=O)(c1ccccc1)c1ccc(NCc2ccco2)cc1	13.1%	?	-7.2%	-6.1%	-1.5%	nt
CCn1c(NC(=S)Nc2ccccc2)nc2ccccc21	-13.6%	?	5.62µM*	5.3%	-8.0%	-8.6
Cc1ccc(-n2c(SCC(N)=O)nnc2-c2ccccn2)cc1	36.1%	?	25.1µM*	-7.2%	-8.9%	-0.5
CCN1CCN(C(=O)NC2CCCCC2)CC1	?	28.2µM*	?	-15.0%	-8.2%	-0.2
CCOc1ccc(OCC)c(NS(=O)(=O)c2cc(-c3cnc(C)o3)ccc2OC)c1	-0.6%	?	?	-8.1%	nt	nt
COc1ccccc1N(C)S(=O)(=O)c1ccc(C(=O)N(CC(N)=O)C(C)C)cc1	29.7%	-10.0%	89.1µM*	0.0%	-6.4%	6.0
COc1cc(-c2n[nH]c(=S)n2C(C)c2ccccc2)cc(OC)c1OC (centres undefined)	31.8%	12.6µM*	-1.0%	-9.2%	1.2%	-5.6
COc1cc([N+](=O)[O-])c(N2CCOCC2)c([N+](=O)[O-])c1OC	0.0%	-21.9%	?	-8.2%	4.0%	-2.4
O=C(NCc1ccco1)C1CC(c2ccccc2O)=NO1 (centres undefined)	1.8%	?	79.4µM*	-12.2%	-19.9%	-9.8
COc1ccc(/C=C2/SC(=S)N(CCCC(=O)Nc3ccccc3C(=O)O)C2=O)cc1	-32.1%	?	?	-11.0%	?	?
Cc1cccc(C)c1OCC(O)CN1CCN(c2ccccn2)CC1 (centres undefined)	21.9%	-13.5%	nt	2.6%	-10.6%	3.8
CCCN1CNc2c(c(=O)[nH]c(=S)n2CCc2ccccc2OC)C1	26.6%	-15.6%	nt	nt	nt	nt
O=C(CSc1nncn1-c1ccccc1)NC1CCCC1	41.3%	7.8%	1.9%	?	0.3%	-0.4
CSc1nc(C=Nc2ccccc2Cl)c(O)n1Cc1cccc(Cl)c1	5.3%	79.4µM*	-19.1%	-8.8%	-16.2%	5.9
Nc1nc(CN2CCc3ccccc3C2)nc(Nc2ccccc2)n1	2.6%	79.4µM*	50.1µM*	1.0%	-15.6%	-5.4
